Read-out in assay [1]: Interleukin-8 (IL8), CXCL8 (gene 3576)
Nature of the assay: BSK_3C_IL8: BioMAP Diversity Plus: 3C Assay for Interleukin-8 (IL8) Biomarker Activity (AID 2283020). Conditions: primary human endothelial cells (HUVEC); actives raise or lower the signal. Summed up: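 ELISA read-out of IL-8 from human umbilical vein endothelium, measured 24 h after chemical dosing. Activity is expressed relative to DMSO negative control, with both increases and decreases fitted.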

Read-out in assay [2]: Monokine induced gamma interferon (MIG), CXCL9 (gene 4283)
Briefly: BSK_3C_MIG: BioMAP Diversity Plus: 3C Assay for Monokine induced gamma interferon (MIG) Biomarker Activity (AID 2283021).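 On AC50: MIG protein level measured by immunoassay in the treated endothelial cultures.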 As to conditions: primary human endothelial cells (HUVEC); actives raise or lower the signal. The procedure, abridged: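 Read-out is ELISA detection of MIG on human umbilical vein endothelial cells, taken 24 h after dosing. Gain or loss of signal was scored relative to DMSO controls using bidirectional curve fitting.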

In assay [3] the target is human Vitamin D Receptor (VDR), VDR (gene 7421) (UniProt P11473). Nature of the assay: ATG_VDR_TRANS: Attagene TRANS-FACTORIAL HepG2 Assay for human Vitamin D Receptor (VDR) (AID 2283022; active means hit-call score of the fitted dose curve at least 0.9, where 1 is the maximum). The procedure, abridged: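 Steps: transfect HepG2 with GAL4-UAS-driven reporter constructs; dose compounds 24 h; isolate RNA, reverse-transcribe, PCR-amplify with 6-FAM-labelled primer extension and HpaI digestion; quantify fragments by capillary electrophoresis relative to DMSO.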

Assay [4] is described as follows: BSK_3C_SRB: Viability Assessment in the BioMAP Diversity Plus: 3C Assay (AID 2283023).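 Further: fitted both ways against DMSO so a hit may be signal rise or drop.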 Conditions: primary human endothelial cells (HUVEC). Summed up: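 Absorbance at 560 nm of sulforhodamine B-stained (0.1%) total protein served as a cytotoxicity readout in human umbilical vein endothelial cells, 24 h after chemical treatment. Signal was fitted bidirectionally relative to DMSO.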

Read-out in assay [5]: Matrix Metallopeptidase 1 (MMP1), MMP1 (gene 4312)
Briefly: BSK_BE3C_MMP1: BioMAP Diversity Plus: BE3C Assay for Matrix Metallopeptidase 1 (MMP1) Biomarker Activity (AID 2283024). Conditions: primary human bronchial epithelial cells; actives raise or lower the signal. The procedure, abridged: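 Human bronchial epithelial cells (BE3C system) exposed to compound for 24 h; MMP1 then quantified by ELISA. Activity was fitted in both directions relative to DMSO.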

The nature of assay [6]: BSK_3C_Vis: BioMAP Diversity Plus: 3C Assay for Morphology Visualization (AID 2283025).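 Further: fitted both ways so gain or loss versus DMSO counts.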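 On AC50: light microscopy image of cell morphology used as background control.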 Conditions: primary human endothelial cells (HUVEC). The procedure, abridged:
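Chemicals were added to primary human umbilical vein endothelium, cells were incubated 24 h, and morphology was then visualized by light microscopy. Gain or loss of signal was fitted bidirectionally relative to DMSO.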

Read-out in assay [7]: Pselectin, SELP (gene 6403)
Briefly: BSK_4H_Pselectin: BioMAP Diversity Plus: 4H Assay for Pselectin Biomarker Activity (AID 2283026). Conditions: primary human endothelial cells (HUVEC); actives raise or lower the signal. The procedure, abridged:
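ELISA read-out of P-selectin on human umbilical vein endothelium after 24 h of dosing. Values derive from bidirectional fitting relative to DMSO. Parallel SRB protein staining flagged overt cytotoxicity.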

Assay [8] in a line: BSK_4H_SRB: Viability Assessment in the BioMAP Diversity Plus: 4H Assay (AID 2283027).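 Further: cells exposed to compound for 24 h before staining.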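 On AC50: curves fitted both ways versus DMSO so AC50 may be loss or gain.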 As to conditions: primary human endothelial cells (HUVEC). Summed up: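 Human umbilical vein endothelial cells were dosed with chemical and, after 24 h, fixed with 10% TCA, stained with 0.1% sulforhodamine B, and read at 560 nm to give total protein as a cytotoxicity measure. Bidirectional fitting relative to DMSO control.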

A short description of assay [9]: BSK_BE3C_SRB: Viability Assessment in the BioMAP Diversity Plus: BE3C Assay (AID 2283028).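 On AC50: fitted both ways so AC50 may mark signal gain or loss versus DMSO.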 Conditions: primary human bronchial epithelial cells. The procedure, abridged: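 Cells (human bronchial epithelial, primary) are treated with chemicals, and after 24 h the parallel cultures are fixed in 10% TCA. These are then stained with 0.1% SRB and read at 560 nm. Gain or loss of signal is fitted relative to DMSO.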

Read-out in assay [10]: Thrombomodulin, THBD (gene 7056)
Nature of the assay: BSK_3C_Thrombomodulin: BioMAP Diversity Plus: 3C Assay for Thrombomodulin Biomarker Activity (AID 2283029). Conditions: primary human endothelial cells (HUVEC); actives raise or lower the signal. Summed up: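 Read-out is ELISA of thrombomodulin on human umbilical vein endothelium 24 h after chemical dosing. Gain or loss of signal is scored relative to DMSO. Overt cytotoxicity is checked in parallel cultures by sulforhodamine B staining.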

Broadly, the AC50 is the concentration giving half of the maximal activity seen.

Results filed as inconclusive are left out. Activity calls are given as the source filed them. How the source made its calls, unless noted: active means hit-call score of the fitted dose curve at least 0.9, where 1 is the maximum; inactive means score below 0.9.

Sequence of human Vitamin D Receptor (VDR), VDR (gene 7421) (P11473 whole entry, looked up, the tested form may be a part): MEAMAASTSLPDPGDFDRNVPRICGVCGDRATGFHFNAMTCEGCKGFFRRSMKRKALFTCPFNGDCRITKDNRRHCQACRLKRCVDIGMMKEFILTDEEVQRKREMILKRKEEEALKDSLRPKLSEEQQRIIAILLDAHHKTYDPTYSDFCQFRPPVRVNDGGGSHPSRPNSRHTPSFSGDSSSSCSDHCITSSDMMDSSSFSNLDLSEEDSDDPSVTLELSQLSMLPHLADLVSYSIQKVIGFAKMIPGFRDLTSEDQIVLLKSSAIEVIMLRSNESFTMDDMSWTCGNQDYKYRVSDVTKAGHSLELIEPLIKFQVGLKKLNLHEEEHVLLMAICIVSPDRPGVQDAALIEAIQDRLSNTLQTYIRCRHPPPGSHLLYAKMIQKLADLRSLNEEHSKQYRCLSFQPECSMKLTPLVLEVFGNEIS

As to `Clc1ccccc1-c1nnc(-c2ccccc2Cl)nn1`, the outcome in assay [1], in assay [2], in [3], in [4], in assay [5] and in assay [6] was inactive. The result in assay [7], in [8], in assay [9] and in [10] was inactive.
In the case of `N#Cc1c(Cl)c(Cl)c(Cl)c(C#N)c1Cl`, the AC50 in assay [1] is 1.67 µM (active); in [2] it was 2.06 µM (active); in assay [4] it was 2.14 µM (active); in assay [5], 4.1 µM (active); in [6], 0.468 µM (active); in assay [7], 0.911 µM (active). The AC50 in assay [8] is 1.96 µM (active); in assay [9], 1.72 µM (active); in assay [10] it was 0.148 µM (active). In [3], the result was inactive.
`OCCOc1ccccc1`: the result in assay [1], in [2], in [3], in assay [4], in assay [5] and in assay [6] was inactive. Moreover, the outcome in assay [7], in [8], in assay [9] and in assay [10] was inactive.
On to `CC(C)OC(=O)Nc1cccc(Cl)c1`, for which the result in assay [1], in [2], in [3], in assay [4], in assay [5] and in assay [6] was inactive. Further, the outcome in [7], in [8], in [9] and in [10] was inactive.
For the molecule `CC[C@H](C)[C@H]1O[C@]2(C=C[C@@H]1C)C[C@@H]1C[C@@H](C/C=C(\C)[C@@H](O[C@H]3C[C@H](OC)[C@@H](O[C@H]4C[C@H](OC)[C@@H](O)[C@H](C)O4)[C@H](C)O3)[C@@H](C)/C=C/C=C3\CO[C@@H]4[C@H](O)C(C)=C[C@@H](C(=O)O1)[C@]34O)O2` (tested in a mixture with another compound), the concentration at half-maximal activity (AC50) in assay [1] was 6.07 µM (active); in [2] it was 12.1 µM (active); in [4], 5.58 µM (active); in assay [5] it was 11.1 µM (active); in assay [6] it was 3.78 µM (active); in assay [7], 5.3 µM (active). Further, the values for the concentration at half-maximal activity (AC50) in assay [8], in [9] and in assay [10] were 8.22 µM (active), 4.65 µM (active) and 2.13 µM (active), respectively. The call in [3] was inactive.
Take `O=C1c2ccccc2C(=O)N1SC(Cl)(Cl)Cl`: the result in [1], in [2], in assay [3], in [4], in [6] and in [7] was inactive. For the same molecule, the outcome in assay [8] and in assay [10] was inactive. Further, the AC50 in [5] is 34.9 µM (active); in assay [9] it was 31.8 µM (active).
Take `Cc1cc(C)nc(NC(=O)NS(=O)(=O)c2ccccc2C(=O)OC2COC2)n1`: the outcome in assay [1], in assay [2], in assay [3], in [4], in assay [5] and in [6] was inactive. In addition, the outcome in assay [7], in assay [8], in assay [9] and in assay [10] was inactive.
Turning to `O=C(Nc1ccccc1)Nc1cnns1`, the outcome in [1], in [2], in assay [3], in assay [4], in assay [5] and in assay [6] was inactive. For the same molecule, the result in assay [7], in [8], in [9] and in [10] was inactive.
With `CCOCN(C(=O)CCl)c1c(C)cccc1CC`, the result in assay [1], in assay [2], in assay [3], in assay [5], in assay [8] and in assay [10] was inactive. The AC50 in assay [4] is 18.2 µM (active); in assay [6], 39 µM (active); in assay [7], 11.4 µM (active); in [9], 20 µM (active).
For `COP(=S)(OC)Oc1ccc([N+](=O)[O-])cc1`, the AC50 in assay [1] is 2.36 µM (active); in assay [4], 23 µM (active); in assay [6], 14.4 µM (active); in assay [8] it was 5.97 µM (active). The outcome in assay [2], in assay [3], in assay [5], in [7], in assay [9] and in assay [10] was inactive.
Take `O=S1OCC2C(CO1)C1(Cl)C(Cl)=C(Cl)C2(Cl)C1(Cl)Cl` (stereo not given): the AC50 was 32.7 µM (active) in assay [1]; 36 µM (active) in assay [2]; 20 µM (active) in assay [4]; 36.6 µM (active) in [5]; 16.3 µM (active) in [6]; 27.3 µM (active) in assay [7]. Besides, the AC50 in [8] was 27.7 µM (active); in assay [9], 20.9 µM (active). Besides, the molecule was called inactive in assay [3] and in assay [10].
Turning to `CCC(C)(C)C(=O)OC1=C(c2ccc(Cl)cc2Cl)C(=O)OC12CCCCC2`, the AC50 in assay [1] was 30.9 µM (active); in assay [2], 35.2 µM (active); in assay [4], 26.1 µM (active); in assay [5] it was 36.6 µM (active); in [6], 29.4 µM (active); in [7], 36.5 µM (active). In addition, the half-maximal activity concentration (AC50) in assay [8] was 34.3 µM (active); in assay [9], 31.3 µM (active). The molecule was called inactive in assay [3] and in assay [10].
As to `O=[N+]([O-])/N=C1\NCCN1Cc1ccc(Cl)nc1`, the outcome in [1], in assay [2], in assay [3], in [4], in assay [5] and in assay [6] was inactive. The outcome in [7], in [8], in [9] and in assay [10] was inactive.

The values are drawn from PubChem BioAssay (EPA / NIEHS).
